Screening data (PubChem)
This is one part of a sample in which hits are shown more often than they occur.
KDM5B inhibitor: inhibitors of human KDM5B histone demethylase; Q9UGL1; KDM5B demethylase, FDH-coupled NADH fluorescence (FDH is formaldehyde dehydrogenase); Potency, µM (series often up to 57.7 µM), usual class: inhibitors; 220,000 tested, 2.6% active; AID 1347165; active means well fitted inhibition curve with a large enough effect; further: nearly all actives have a fitted effect of over 70% in size
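Coupled FDH/NAD⁺ fluorescence readout. KDM5BΔAP 200 nM final; compound titration, 10 min RT preincubation; substrate mix 12.5 µM H3K4me3, 25 µM 2-OG, 50 µM Fe(II), 100 µM ascorbate, 0.25 mM NAD⁺, 0.25 U/mL FDH; ΔRFU over 30 min.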
Numbers stand for hits; n = inactive.

SMILES | KDM5B inhibitor
Cc1ccc(CNc2nc3c(c(=O)[nH]c(=O)n3C)n2CCCc2ccccc2)cc1 | n
Cc1cc(C)nc(/N=C2\NC(=O)CN2c2cc(Cl)cc(Cl)c2)n1 | n
O=C(CN1CCN(C(=O)c2ccc3ccccc3c2)CC1)Nc1ccccc1Cl | n
Cc1ccc(C)c(Nc2cc(C(=O)NCc3cccnc3)c3ccccc3n2)c1 | n
S=C(NCCc1ccccc1)NC1CCCC1 | n
Cc1ccc(Nc2nc3ccccc3nc2NS(=O)(=O)c2ccc(F)cc2)cc1F | n
COc1ccc(-c2ccnc3nc(Cc4ccc(F)cc4)nn23)cc1 | n
COc1ccc(-c2cnc3[nH]cc(CC(=O)Nc4cccnc4)c3c2)cc1 | 39.8µM
Cc1cc(C)cc(NC(=S)N[C@H]2CO[C@H]3[C@@H]2OC[C@@H]3n2nnnc2Oc2cccc(N(C)C)c2)c1 | 25µM
Oc1ccc(C2(c3cccc(F)c3)CCCCC2)cc1 | n
Cc1ccc(C2=NC3(CCN(C(=O)c4ccc(F)c(F)c4)CC3)ON2)cc1 | n
CCOc1ccccc1-c1nc(-c2nnn3c2COC(c2ccc(OC)cc2)C3)no1 (stereo not given) | 28µM
O=C(CCC[C@H]1NC[C@@H]2C[C@H]1CN(Cc1ccccc1)C2)NCC1CCCCC1 | n
CN(c1ccccc1)c1cc(=O)c2ccnc(-c3ccncc3)c2o1 | n
Cc1ccsc1C(=O)NCc1ccccn1 | n
COCCCNC(=O)c1cc(C2CC2)nc2c1c(C1CCCN1)nn2-c1ccccc1 (stereo not given) | n
Oc1ccc(Cl)cc1C=Nc1ccc(Cl)cc1C(F)(F)F | n
Cn1cc(-c2cn(C)c(=O)n3cc(COc4ccccc4)nc23)cn1 | n
COc1ccccc1-c1cc(-c2cccnc2)c2cncn2c1 | 39.8µM
CSc1cccc(NC(=O)c2sccc2C)c1 | n
N#CCCN(C(=O)CSc1nc(CN2CCOCC2)nc2ccccc12)c1ccccc1F | n
COc1cccc(-c2noc(-c3ccc(N4CCCC(CO)C4)nc3)n2)c1OC (stereo not given) | 32µM
Cc1ccc(-c2nc(C(=O)N3CCN(c4cccc(C)c4)CC3)no2)cc1 | n
O=C(COc1ccccc1F)Nc1c(C(=O)c2ccc3c(c2)OCCO3)oc2ccccc12 | n
CC(C)CNC(=O)C(C)(C)Oc1nn(CC2CC2)c2ccc(CN3CCCC3)cc12 | 40µM
SMILES | KDM5B inhibitor
CCc1noc(-c2cn(C3CCN(C(=O)c4cccc(OC)c4)CC3)nn2)n1 | n
COc1ccc(Cc2nnc(SC(C)c3nc4ccccc4c(=O)[nH]3)o2)cc1 (stereo not given) | n
C#CC1(O)CCC2C3CCC4=CC(=O)CCC4C3CCC21C (stereo not given) | n
Cc1cc2c(c(SCC(=O)Nc3ccc(F)cc3)n1)C(=O)OC2 | n
COc1cc(OC)cc(C(=O)N2CCCC3(C2)NC(=O)N(Cc2ccc(C)cc2)C3=O)c1 (stereo not given) | n
O=C(CSc1nnc(-c2cccc(Cl)c2)o1)Nc1ccc2c(c1)OC1(CCCCC1)O2 | n
COc1ccc(-c2cc(N3CCCC(NC(=O)c4cc5ccccc5[nH]4)C3)n[nH]2)cc1 (stereo not given) | n
CCc1cc(=O)n(CC(=O)Nc2cc(OC)c(OC)c(OC)c2)c(-c2ccccc2)n1 | n
CN(C)C[C@@H]1CN(c2ncccn2)C[C@H]1NC(=O)Cc1ccc(F)cc1 | 28µM
Cc1ccc(C(=O)C(Cl)c2ccc(C)cc2)cc1 (stereo not given) | n
CN(C)C(=O)c1ccc2c(c1)N(C)C(CC(=O)NC1(CO)CCCCC1)CO2 (stereo not given) | n
O=C(Cc1csc(-c2ccccc2Cl)n1)Nc1nc2c(s1)CCCCC2 | n
O=C(CC1CNCCO1)N1CCc2nc(-c3ccc(Cl)cc3)[nH]c2C1 (stereo not given) | 25µM
Fc1ccc(N/N=C/c2cccc(Cl)c2Cl)c(F)c1 | n
CCCOc1nccnc1NC1CCN(C(=O)NCC)CC1 | 28.2µM
COC1CCCN(c2cc(-c3cccc(C(F)(F)F)c3)nc3c(C)noc23)C1 (stereo not given) | n
O=C(CSc1nnnn1C1CCCCC1)Nc1cccc(CN2CCSCC2)c1 | n
O=C(COc1ccc(Cl)cc1Cl)N1CCC(N2CCOC2=O)CC1 | n
O=C(N/N=C/c1ccsc1)c1ccc(Cl)cc1 | n
COCCNCc1ccsc1 | n
C=CCNC(=S)NNC(=O)C1CCCC1 | n
COc1ncccc1-c1cc(C(=O)N2CCC(OC)CC2)c2c(c1)ncn2C | n
COc1ccc(C(C)NC(=O)c2c(C)noc2C)cc1OC (stereo not given) | n
Cc1ccc(CN2CCCC(c3nn(-c4ccc(Cl)cc4)c(=O)[nH]3)C2)cc1 (stereo not given) | n
O=C(Cn1ccn2nc(-c3ccccc3)c(CO)c2c1=O)NCCc1ccc(Cl)cc1 | 28µM
SMILES | KDM5B inhibitor
CC(=O)Nc1cccc(-c2cn(C)c(=O)n3cc(COc4ccc(Cl)cc4)nc23)c1 | n
CN(C)Cc1nnc(C2CC(NC(=O)c3cnc4ccccc4n3)C2)n1C (stereo not given) | n
CCN(CC(=O)NCc1ccc(F)cc1)C(=O)c1ccc2[nH]c(C)c(C)c2c1 | n
CCNC(=O)NC(=O)CN1CCCC(C)C1 (stereo not given) | n
CC(C)(CNC(=O)C(Cl)(Cl)Cl)CNC(=O)C(Cl)(Cl)Cl | n
CC(C)Oc1cccc2c1c(NC(=O)C1CCOCC1)nn2C | n
Oc1ccc(-c2nc(C3CC3)nc3c2CCN(Cc2cccc4ccccc24)CC3)cc1 | n
Cc1nnc(-c2cc(-c3cccc(O)c3)ccn2)n1-c1ccccc1 | n
COc1ccc(Nc2cnc3ccc(-c4cccc(CO)c4)nn23)cc1 | n
COCCn1c(=O)c2c(n1Cc1ccccc1)CN(Cc1cccc(C)n1)CC2 | 35µM
Cc1cc(NC(=O)c2ccccc2)n(C)n1 | n
Fc1c(F)c(C(F)(F)F)c(F)c(F)c1N/N=C/c1ccc(Cl)cc1Cl | n
COc1ccc(-c2cc3c(=O)n(CCNC(=O)c4ccc5c(c4)OCO5)ccn3n2)cc1 | 6.3µM
CN(C)CCN(C)C(=O)c1ccc(-c2ncc3cnc(-c4ccccc4)cn23)cc1 | 32µM
CCn1c(CC23CC4CC(CC(C4)C2)C3)nnc1SCc1ccc(F)cc1 | n
CC(C)c1ccc(-n2ccnc(NCc3ccccc3)c2=O)cc1 | n
CCCCCc1c(C)nc(Nc2nc(C)c3cccc(OC)c3n2)[nH]c1=O | n
CCOc1ccc(NC(=O)CCNc2c(C)nc3cnccn23)cc1 | 20µM
COc1ccccc1C(NC(=O)CSc1c(Cl)cccc1Cl)c1nccn1C (stereo not given) | n
O=C1Cc2cc(C(=O)NCCc3ccc4c(c3)OCO4)ccc2N1 | n
O=C(COC(=O)CCCc1nc2ccccc2s1)NCc1ccccc1Cl | n
O=C1c2cnc(-c3ccc(Oc4ccccc4)cc3)nc2OCCN1CC1CC1 | 35µM
CCN(CC)Cc1ccc2c(c1)CN(C(=O)c1cncc(Br)c1)CCO2 | n
Cc1nn(C)c(C(=O)N[C@H]2CCOC[C@H]2C2CCOCC2)c1Cl | n
Cc1ccc(-c2nc(C(=O)NCc3ccc(F)cc3)no2)cc1 | n
